For some assays here: Potency and affinity values are given separately.
Experiments:
Parameters in all cases: scale not given: direction of the effect not stated beside the values
[1] = target: Protein translocase subunit SecA (Escherichia coli (strain K12)) (UniProt P10408); test: Assay to Identify E. coli SecA ATPase Inhibitors; type: functional; conditions: 30 µM
[2] = target: T1, Ubiquitin-activating enzyme e1, putative (Leishmania donovani (strain BPK282A1)) (UniProt E9BSI1); test: Leishmania donovani Ubiquitin Activating Enzyme (LdE1); type: functional; conditions: 30 µM
T1 sequence (whole entry): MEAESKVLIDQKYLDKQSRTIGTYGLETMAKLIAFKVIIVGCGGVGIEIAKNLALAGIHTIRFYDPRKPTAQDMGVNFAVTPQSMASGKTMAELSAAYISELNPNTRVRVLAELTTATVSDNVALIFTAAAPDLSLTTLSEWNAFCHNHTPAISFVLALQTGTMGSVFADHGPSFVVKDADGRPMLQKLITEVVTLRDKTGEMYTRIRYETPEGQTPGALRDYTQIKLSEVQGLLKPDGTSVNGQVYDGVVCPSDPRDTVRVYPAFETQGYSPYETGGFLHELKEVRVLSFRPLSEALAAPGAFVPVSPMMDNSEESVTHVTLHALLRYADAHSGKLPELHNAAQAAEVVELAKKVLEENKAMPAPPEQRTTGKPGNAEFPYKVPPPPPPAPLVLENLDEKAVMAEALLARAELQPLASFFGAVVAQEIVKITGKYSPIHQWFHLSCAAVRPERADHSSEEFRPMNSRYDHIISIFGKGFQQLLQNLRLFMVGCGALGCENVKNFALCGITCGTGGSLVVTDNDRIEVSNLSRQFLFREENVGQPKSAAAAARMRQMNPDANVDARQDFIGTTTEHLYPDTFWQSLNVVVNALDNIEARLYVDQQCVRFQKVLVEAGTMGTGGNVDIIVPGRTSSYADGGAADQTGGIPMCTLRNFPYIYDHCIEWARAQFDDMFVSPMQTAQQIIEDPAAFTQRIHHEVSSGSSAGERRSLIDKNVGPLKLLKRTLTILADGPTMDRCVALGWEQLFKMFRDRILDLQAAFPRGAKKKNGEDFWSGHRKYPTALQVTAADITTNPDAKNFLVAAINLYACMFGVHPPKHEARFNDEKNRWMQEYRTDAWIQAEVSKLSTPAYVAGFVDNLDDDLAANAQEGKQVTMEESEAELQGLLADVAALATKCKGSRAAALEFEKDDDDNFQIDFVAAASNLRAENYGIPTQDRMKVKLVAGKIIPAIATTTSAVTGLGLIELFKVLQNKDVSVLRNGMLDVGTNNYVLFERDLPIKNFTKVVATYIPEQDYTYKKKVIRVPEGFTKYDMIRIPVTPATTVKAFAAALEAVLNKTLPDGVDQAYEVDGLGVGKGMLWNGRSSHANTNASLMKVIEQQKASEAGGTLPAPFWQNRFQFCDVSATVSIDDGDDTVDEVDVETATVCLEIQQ

[3] = target: AMP-activated protein kinase, AMPK (Homo sapiens) (UniProt P54646+O43741+P54619+Q9UGJ0+Q9Y478+Q13131+Q9UGI9); test: AMP-dependent Kinase enzyme assay. An in vitro enzyme assay that detects ADP turnover that is directly proportional to AMPK activity. This uses naive AMPK that is activated during the assay with MK-8722; type: functional; conditions: 30 µM
[4] = target: Sialic acid-binding Ig-like lectin 9 (Homo sapiens) (UniProt Q9Y336); test: Hs-Siglec9 ALPHAscreen SOP 20170721; conditions: 10 µM
Trypanosoma cruzi = test: Trypanosoma cruzi phosphomannomutase and mannose-1-phosphate guanylyltransferase assay; type: functional; conditions: 10 µM
[5] = target: T2, Arginase-2, mitochondrial (Homo sapiens) (UniProt P78540); test: in vitro enzyme assay to detect the production of urea directly proportional to the activity of Arginase II; type: functional; conditions: 33.3 µM; further: in the data most compounds retested in dose-response had high values
T2 sequence (whole entry): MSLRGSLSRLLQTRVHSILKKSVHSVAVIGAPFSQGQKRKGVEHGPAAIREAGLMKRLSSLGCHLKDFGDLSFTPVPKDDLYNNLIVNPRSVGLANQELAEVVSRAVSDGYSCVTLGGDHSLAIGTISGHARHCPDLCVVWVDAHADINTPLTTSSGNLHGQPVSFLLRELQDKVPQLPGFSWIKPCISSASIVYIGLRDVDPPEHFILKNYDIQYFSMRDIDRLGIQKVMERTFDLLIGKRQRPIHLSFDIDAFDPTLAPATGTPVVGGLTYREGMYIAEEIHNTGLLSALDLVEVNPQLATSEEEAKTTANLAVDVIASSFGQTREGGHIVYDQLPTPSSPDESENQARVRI

[6] = target: T3, Proteasome subunit beta (Trypanosoma cruzi) (UniProt O96673); test: Trypanosoma cruzi proteasome chymotrypsin-like activity (TcProtChymo) assay.; further: in the data most compounds retested in dose-response had high values; type: functional; conditions: 9.37 µM
T3 sequence (whole entry): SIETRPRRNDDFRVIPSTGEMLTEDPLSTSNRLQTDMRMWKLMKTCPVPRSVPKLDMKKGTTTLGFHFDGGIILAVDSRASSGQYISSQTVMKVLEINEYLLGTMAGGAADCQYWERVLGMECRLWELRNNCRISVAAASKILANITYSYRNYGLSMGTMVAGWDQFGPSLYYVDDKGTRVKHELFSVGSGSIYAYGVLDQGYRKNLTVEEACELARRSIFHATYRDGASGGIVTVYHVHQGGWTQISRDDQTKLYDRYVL

Homo sapiens = species: Homo sapiens; test: To identify inhibition of the IFN signalling (Jak-Stat) pathway via expression of an eGFP reporter gene under the control of an IFN-stimulated response element (ISRE) containing MxA promoter.; type: functional; conditions: 30 µM
[7] = target: T4, Tyrosyl-tRNA synthetase, putative (Trypanosoma cruzi (strain CL Brener)) (UniProt Q4DSP6); test: Trypanosoma cruzi tyrosyl tRNA synthetase (TcYRS) _High Tyrosine SOP; type: functional; conditions: 30 µM; further: in the data most compounds retested in dose-response had high values
T4 sequence (whole entry): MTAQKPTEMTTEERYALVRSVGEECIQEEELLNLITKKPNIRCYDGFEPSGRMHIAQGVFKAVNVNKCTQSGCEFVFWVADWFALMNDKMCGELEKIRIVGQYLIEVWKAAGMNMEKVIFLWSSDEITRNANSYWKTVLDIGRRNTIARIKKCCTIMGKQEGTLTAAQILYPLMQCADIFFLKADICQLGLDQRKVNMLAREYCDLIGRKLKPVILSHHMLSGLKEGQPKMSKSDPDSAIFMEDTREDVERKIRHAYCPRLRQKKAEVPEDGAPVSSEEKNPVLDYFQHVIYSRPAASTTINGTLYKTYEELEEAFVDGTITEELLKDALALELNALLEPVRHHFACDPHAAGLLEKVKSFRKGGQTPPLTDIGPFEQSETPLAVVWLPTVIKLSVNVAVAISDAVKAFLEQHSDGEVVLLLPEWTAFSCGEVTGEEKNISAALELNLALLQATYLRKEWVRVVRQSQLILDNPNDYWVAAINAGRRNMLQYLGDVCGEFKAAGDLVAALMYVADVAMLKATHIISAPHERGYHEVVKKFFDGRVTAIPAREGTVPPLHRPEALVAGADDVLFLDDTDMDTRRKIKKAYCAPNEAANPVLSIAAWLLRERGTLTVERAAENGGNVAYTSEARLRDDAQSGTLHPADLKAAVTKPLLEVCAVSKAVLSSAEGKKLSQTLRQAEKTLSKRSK

[8] = target: T4, Tyrosyl-tRNA synthetase, putative (Trypanosoma cruzi (strain CL Brener)); test: Trypanosoma cruzi tyrosyl tRNA synthetase (TcYRS) SOP; type: functional; conditions: 30 µM
[9] = target: Chromo domain-containing protein 1 (Saccharomyces cerevisiae (strain ATCC 204508 / S288c) (Baker's yeast)) (UniProt P32657); test: ScCHD-1 Enzyme Inhibition Assay; type: functional; conditions: 30 µM; further: in the data most compounds retested in dose-response had high values
Chromo domain-containing protein 1 (Saccharomyces cerevisiae (strain ATCC 204508 / S288c) (Baker's yeast)), sequence (P32657 whole entry, the tested form may be a part): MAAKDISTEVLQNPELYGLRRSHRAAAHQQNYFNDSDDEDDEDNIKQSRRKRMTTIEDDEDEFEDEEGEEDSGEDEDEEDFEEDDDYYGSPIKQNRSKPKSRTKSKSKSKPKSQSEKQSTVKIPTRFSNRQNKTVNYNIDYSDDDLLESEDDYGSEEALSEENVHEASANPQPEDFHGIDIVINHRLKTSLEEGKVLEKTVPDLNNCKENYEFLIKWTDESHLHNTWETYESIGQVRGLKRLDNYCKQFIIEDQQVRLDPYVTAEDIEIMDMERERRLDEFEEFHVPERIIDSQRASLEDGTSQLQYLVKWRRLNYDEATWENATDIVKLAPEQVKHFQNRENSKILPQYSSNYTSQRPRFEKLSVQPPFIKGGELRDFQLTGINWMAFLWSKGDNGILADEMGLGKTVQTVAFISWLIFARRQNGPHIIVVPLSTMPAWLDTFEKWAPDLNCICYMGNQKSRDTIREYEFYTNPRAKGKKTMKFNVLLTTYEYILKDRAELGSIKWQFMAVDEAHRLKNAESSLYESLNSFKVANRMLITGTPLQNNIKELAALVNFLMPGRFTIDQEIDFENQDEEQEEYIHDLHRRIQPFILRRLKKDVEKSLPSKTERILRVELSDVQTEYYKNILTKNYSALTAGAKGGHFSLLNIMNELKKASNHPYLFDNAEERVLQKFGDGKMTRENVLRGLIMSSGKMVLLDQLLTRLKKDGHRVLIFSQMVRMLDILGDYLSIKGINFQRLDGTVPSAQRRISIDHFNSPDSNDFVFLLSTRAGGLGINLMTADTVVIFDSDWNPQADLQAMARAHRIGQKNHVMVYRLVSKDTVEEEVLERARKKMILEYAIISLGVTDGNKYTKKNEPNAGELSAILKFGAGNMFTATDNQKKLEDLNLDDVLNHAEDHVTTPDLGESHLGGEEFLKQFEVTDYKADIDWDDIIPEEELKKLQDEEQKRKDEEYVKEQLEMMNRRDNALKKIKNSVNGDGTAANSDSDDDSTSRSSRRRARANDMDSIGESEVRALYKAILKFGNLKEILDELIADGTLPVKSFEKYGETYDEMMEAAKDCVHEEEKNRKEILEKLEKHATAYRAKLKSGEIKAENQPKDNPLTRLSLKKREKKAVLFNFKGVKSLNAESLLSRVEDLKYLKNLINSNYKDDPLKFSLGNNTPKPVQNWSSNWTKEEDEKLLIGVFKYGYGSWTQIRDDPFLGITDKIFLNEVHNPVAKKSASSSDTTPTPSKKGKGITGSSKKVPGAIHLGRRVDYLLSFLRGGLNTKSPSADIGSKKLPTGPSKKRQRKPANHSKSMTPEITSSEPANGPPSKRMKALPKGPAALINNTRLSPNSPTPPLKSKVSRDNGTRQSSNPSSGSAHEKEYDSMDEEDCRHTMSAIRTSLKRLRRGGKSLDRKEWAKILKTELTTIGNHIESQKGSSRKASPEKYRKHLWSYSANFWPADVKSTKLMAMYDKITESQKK

Protein translocase subunit SecA (Escherichia coli (strain K12)), sequence (P10408 whole entry): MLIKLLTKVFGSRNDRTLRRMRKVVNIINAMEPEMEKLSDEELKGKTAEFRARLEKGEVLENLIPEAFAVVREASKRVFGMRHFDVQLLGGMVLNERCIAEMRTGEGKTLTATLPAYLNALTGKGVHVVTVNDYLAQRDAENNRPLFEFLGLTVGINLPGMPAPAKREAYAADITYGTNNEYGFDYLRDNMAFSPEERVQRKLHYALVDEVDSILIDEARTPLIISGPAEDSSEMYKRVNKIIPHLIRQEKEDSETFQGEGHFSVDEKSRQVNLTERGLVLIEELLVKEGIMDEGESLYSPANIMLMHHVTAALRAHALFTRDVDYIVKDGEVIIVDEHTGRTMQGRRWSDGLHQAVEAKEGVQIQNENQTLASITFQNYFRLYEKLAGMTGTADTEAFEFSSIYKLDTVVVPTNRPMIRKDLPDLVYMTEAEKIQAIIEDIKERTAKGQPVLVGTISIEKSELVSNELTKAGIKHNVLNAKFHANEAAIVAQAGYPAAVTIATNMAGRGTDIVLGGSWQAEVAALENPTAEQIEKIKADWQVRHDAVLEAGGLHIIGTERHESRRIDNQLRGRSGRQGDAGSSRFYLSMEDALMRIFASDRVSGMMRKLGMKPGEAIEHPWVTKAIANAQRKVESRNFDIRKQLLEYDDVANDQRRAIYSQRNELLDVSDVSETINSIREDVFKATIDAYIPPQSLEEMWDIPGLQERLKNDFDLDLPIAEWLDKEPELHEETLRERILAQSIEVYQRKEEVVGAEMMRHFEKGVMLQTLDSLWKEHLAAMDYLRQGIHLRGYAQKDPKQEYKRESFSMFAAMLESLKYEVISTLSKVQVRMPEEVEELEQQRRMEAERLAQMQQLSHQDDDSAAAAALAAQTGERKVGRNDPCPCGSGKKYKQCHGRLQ
Sialic acid-binding Ig-like lectin 9 (Homo sapiens), sequence (Q9Y336 whole entry): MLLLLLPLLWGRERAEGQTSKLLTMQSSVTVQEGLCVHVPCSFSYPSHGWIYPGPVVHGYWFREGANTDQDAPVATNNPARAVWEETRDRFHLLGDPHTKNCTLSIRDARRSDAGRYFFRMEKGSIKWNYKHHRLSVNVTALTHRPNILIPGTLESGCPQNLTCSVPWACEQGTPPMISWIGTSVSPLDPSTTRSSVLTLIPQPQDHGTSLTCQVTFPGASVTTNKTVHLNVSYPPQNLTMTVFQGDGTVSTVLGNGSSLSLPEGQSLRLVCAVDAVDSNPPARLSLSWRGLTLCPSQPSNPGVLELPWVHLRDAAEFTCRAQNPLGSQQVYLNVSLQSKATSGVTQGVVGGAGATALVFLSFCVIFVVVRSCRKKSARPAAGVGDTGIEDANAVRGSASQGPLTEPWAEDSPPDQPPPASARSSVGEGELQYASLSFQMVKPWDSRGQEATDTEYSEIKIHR

| SMILES | Percent Effect [1] | Percent Effect [2] | Percent Effect [3] | Percent Effect [4] | Percent Effect (Trypanosoma cruzi) | Percent Effect [5] | Percent Effect [6] | Percent Effect (Homo sapiens) | Percent Effect [7] | Percent Effect [8] | Percent Effect [9] |
| --- | --- | --- | --- | --- | --- | --- | --- | --- | --- | --- | --- |
| CCS(=O)(=O)CC(=O)NC(c1ccccc1)C1CCCCC1 (stereo not given) | -6.35% | 2.63% | 9.57% | -0.679% | 3.41% | -17.8% | 21.6% | -15.8% | 4.25% | 7.79% | -3.43% |
| CC(C)c1nn(C)c(N2CCOCC2)c1CN[C@H](C)CO | -5.92% | 7.89% | -9.46% | -5.12% | -1.96% | 1.44% | 3.3% | -5.23% | 5.42% | 6.17% | -4.66% |
| CCc1nnc(CN(C)c2nc(C3CCCC3)nc3c2cnn3C)o1 | -4.33% | 4.17% | 7.51% | 2.48% | 3.79% | 2.65% | 10.5% | 7.5% | 1.05% | 7.69% | -2.84% |
| CC(=O)N1CCN(Cn2nc(-c3ccc(F)cc3)oc2=O)CC1 | -3.09% | 23.4% | -4.67% | -7.73% | -2.25% | 0.712% | 8.11% | 15% | 9.71% | 21.9% | -10.3% |
| COc1cccc(S(=O)(=O)NC(=O)COC2CCCC2)c1 | -1.91% | 20.8% | 2.89% | 10.4% | 2.06% | 2.85% | 10.6% | 3.15% | 8.74% | 24.4% | -6.86% |
| Clc1ccc2cccnc2c1CN1CCCC1Cn1cncn1 (stereo not given) | -1.02% | -10.8% | -3.88% | -0.559% | -5.85% | 4.99% | 7.18% | 63.7% | 7.92% | -1.22% | 5.04% |
| Cc1noc([C@H]2COC[C@H]3CN(C(=O)Cc4ccc(F)cc4)C[C@H]32)n1 | -6.71% | 10.8% | -2.57% | 13.3% | 3.91% | 3.75% | 7.18% | -8.46% | 5.94% | 11% | -1.22% |
| Cc1cc(CNC(=O)NC(C)c2ccc(N3CCOCC3)cc2)no1 (stereo not given) | -5.74% | 10.4% | -1.83% | 16.5% | 5.61% | -6.9% | 11.8% | -5.95% | 4.3% | 8.64% | -6.04% |
| O=C(COc1coc(CN2CCOCC2)cc1=O)c1ccc(Cl)cc1 | -3.55% | 2.63% | 5.88% | 11% | -2.04% | -11.8% | 12% | 20.8% | -1.06% | 0% | -0.42% |
| CCN(Cc1nc2c(cnn2C)c(=O)[nH]1)c1ccc(OC)c(OC)c1 | -2.86% | 24.1% | 14.9% | -0.321% | 0.513% | -2.8% | 23.3% | 27% | 9.38% | 20.2% | -22.5% |

— ChEMBL document CHEMBL3988442, “University of Dundee, Small-Polar-MMV Screening Library” (2021)
